A short description of test [1]: qHTS for Inhibitors of Plasmodium falciparum (DD2) proliferation (AID 504314).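 Note: parasite DNA measured by SYBR Green fluorescence after red cell lysis; plate controls were DMSO vehicle for no effect and artemisinin wells for full effect.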 Conditions: P. falciparum Dd2 in erythrocytes, SYBR Green growth, 72 h; series mostly up to 6.11 µM. In short, it runs like this:
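P. falciparum Dd2 is grown in erythrocytes with test compound for 72 h at 37C under 5% CO2. Growth is scored by SYBR Green I fluorescence after detergent lysis, relative to artemisinin (0.29 uM) and DMSO controls.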
A general note: In qHTS, concentration-response curves come from the screen itself.

A short description of test [2]: qHTS for Inhibitors of Plasmodium falciparum (GB4) proliferation (AID 504315).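 Note: 0% = DMSO vehicle and -100% = 0.29 µM artemisinin control; nearly all actives have a fitted effect of over 50% in size.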 The following applies: P. falciparum GB4 in erythrocytes, SYBR Green DNA, 72 h; series mostly up to 6.7 µM. The essentials: (§1)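 Parasite growth measured as SYBR Green DNA fluorescence (ex 485, em 535 nm) after overnight lysis following 72 h culture at 37 °C, 0.3% parasitemia, 2.5% hematocrit. Values normalized against DMSO and 0.29 uM artemisinin controls, with plate-stack correction.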

Test [3] can be described thus: qHTS for Inhibitors of Plasmodium falciparum (7G8) proliferation (AID 504316).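 Note: 0% = DMSO vehicle and -100% = 0.29 µM artemisinin full kill; nearly all actives have a fitted effect of over 65% in size.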 Conditions: P. falciparum 7G8 in erythrocytes, SYBR Green DNA, 72 h; series mostly up to 6.7 µM. In short, it runs like this: as §1
Test [4] in a line: qHTS for Inhibitors of Plasmodium falciparum (HB3) proliferation (AID 504318).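 Note: 0% = DMSO vehicle and -100% = artemisinin control; nearly all actives have a fitted effect of over 60% in size.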 The following applies: P. falciparum HB3 in erythrocytes, SYBR Green DNA, 72 h; series mostly up to 7.21 µM. The essentials:
as §1

Test [5] in a line: qHTS for Inhibitors of Plasmodium falciparum (CP250) proliferation (AID 504320).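 Note: plate controls were DMSO vehicle for no effect and 0.29 µM artemisinin control for full effect.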 Conditions: P. falciparum CP250 in erythrocytes, SYBR Green DNA, 72 h; series mostly up to 6.7 µM. In short, it runs like this: as §1
In test [6] the target is Alpha-galactosidase (Coffea arabica) (UniProt Q42656). Nature of the test: Counterscreen for Glucocerebrosidase Inhibitors: qHTS Assay for Coffee Bean alpha-Galactosidase at pH 4.5 (AID 957).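 Note: plate controls were enzyme alone for no effect and no enzyme for full effect.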 The following applies: purified coffee bean alpha-galactosidase, fluorogenic substrate; series mostly up to 76.9 µM. In short, it runs like this:
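Fluorogenic read-out: 4-methylumbelliferone at Ex 365/Em 440 nm after NaOH/glycine stop (pH 10). Enzyme 2 nM, 4-MU-alpha-galactoside 80 uM, citrate buffer pH 4.5, 20 min RT; normalized to no-enzyme and enzyme controls.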
For orientation: Counterscreens check selectivity or assay interference.

For test [7] the target is unchanged. Nature of the test: Counterscreen for Glucocerebrosidase Inhibitors: qHTS Assay for Coffee Bean alpha-Galactosidase at pH 5.9 (AID 998).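 Note: plate controls were uninhibited enzyme for no effect and no-enzyme basal signal for full effect.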 The following applies: coffee bean alpha-galactosidase enzyme assay; series mostly up to 76.9 µM. In short, it runs like this:
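Fluorogenic 4-MU substrate hydrolysis, 80 uM substrate and 2 nM coffee bean alpha-galactosidase, pH 5.9 citrate buffer, 20 min at room temperature, then NaOH/glycine stop. Titration 0.7 nM–77 uM, normalized to no-enzyme and enzyme controls, AC50 via Hill equation.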

The nature of test [8]: Nrf2 qHTS screen for inhibitors: Validation (AID 493153; active = well fitted inhibition curve with a large enough effect in the main read-out, with a control signal flat, not every such curve was filed as active; note: potency is the fitted concentration of half-maximal effect). The following applies: A549 ARE-Fluc reporter, 18-24 h; Potency: luciferase luminescence; viability change: measured here: cytotoxicity max response. The essentials: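 Concentration-response test in A549 ARE_Fluc reporter cells (5% FBS OPTI-MEM), compound exposure 18-24 h at 37°C, 5% CO2. Cell viability measured first by CellTiter-Fluor fluorescence; ARE-driven luciferase luminescence then measured as Nrf2 activity.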

A short description of test [9]: qHTS for Inhibitors of ATXN expression: Validation (AID 588378). Note: potency is the fitted concentration of half-maximal effect; nearly all actives have a fitted effect of over 75% in size. The following applies: cell-based ATXN2 expression reporter assay, luminescence. In short, it runs like this:
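Validation of ATXN2 expression inhibitors uses a cell-based luciferase fusion reporter in HEK293 cells, with 24 h compound exposure and paired viability (fluorescence) and reporter (luminescence) end-point reads.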

In test [10] the target is Estrogen receptor (Homo sapiens) (UniProt P03372). Nature of the test: qHTS assay for small molecule antagonists of estrogen receptor alpha signaling (AID 588513; active = well fitted curve in the direction sought with a large enough effect in the signal ratio, with a control signal flat, not every such curve was filed as active; the % refers to the signal ratio; note: potency is the fitted concentration of half-maximal effect). Conditions: ER-alpha-UAS-bla HEK293, beta-lactamase ratio, antagonist mode; series mostly up to 76.9 µM. In short, it runs like this: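 Cells were plated at 5000/well and incubated 4 h at 37 C. Compounds were added as 1:2 dilution series, duplicates. 17-beta-estradiol (0.5nM final) was added for 18 h before CCF4 detection.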
Estrogen receptor (Homo sapiens), sequence (P03372 whole entry, looked up): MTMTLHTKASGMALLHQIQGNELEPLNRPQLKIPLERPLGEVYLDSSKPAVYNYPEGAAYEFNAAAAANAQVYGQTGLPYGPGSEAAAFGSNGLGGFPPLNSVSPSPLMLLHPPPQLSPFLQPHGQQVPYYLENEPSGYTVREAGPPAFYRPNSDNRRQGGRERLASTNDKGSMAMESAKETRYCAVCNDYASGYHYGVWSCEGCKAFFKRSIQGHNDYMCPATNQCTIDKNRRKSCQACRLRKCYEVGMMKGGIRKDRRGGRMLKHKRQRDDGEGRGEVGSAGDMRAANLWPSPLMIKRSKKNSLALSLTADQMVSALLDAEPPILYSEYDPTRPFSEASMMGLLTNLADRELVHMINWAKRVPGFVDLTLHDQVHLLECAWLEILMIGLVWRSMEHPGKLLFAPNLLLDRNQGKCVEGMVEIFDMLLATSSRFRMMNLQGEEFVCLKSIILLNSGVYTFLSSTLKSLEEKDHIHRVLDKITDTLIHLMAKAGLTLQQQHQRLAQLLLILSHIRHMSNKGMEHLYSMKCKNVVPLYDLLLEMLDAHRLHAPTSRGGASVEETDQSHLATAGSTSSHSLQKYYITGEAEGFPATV

The nature of test [11]: qHTS assay for small molecule agonists of retinoid X receptor alpha signaling (AID 588544; calls by dose curve; note: potency is the fitted concentration of half-maximal effect;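 for activation: 0% = DMSO basal wells and 100% = reference agonist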). Conditions: HEK293T RXRa-UAS-bla, beta-lactamase reporter, 18 h; 530 nm emission.
For test [12], the target named is Retinoic acid receptor RXR-alpha (Homo sapiens) (UniProt P19793). The description is as above. The following applies: HEK293T RXRa-UAS-bla, beta-lactamase reporter, 18 h; series mostly up to 76.7 µM.
Retinoic acid receptor RXR-alpha (Homo sapiens), sequence (P19793 whole entry, looked up): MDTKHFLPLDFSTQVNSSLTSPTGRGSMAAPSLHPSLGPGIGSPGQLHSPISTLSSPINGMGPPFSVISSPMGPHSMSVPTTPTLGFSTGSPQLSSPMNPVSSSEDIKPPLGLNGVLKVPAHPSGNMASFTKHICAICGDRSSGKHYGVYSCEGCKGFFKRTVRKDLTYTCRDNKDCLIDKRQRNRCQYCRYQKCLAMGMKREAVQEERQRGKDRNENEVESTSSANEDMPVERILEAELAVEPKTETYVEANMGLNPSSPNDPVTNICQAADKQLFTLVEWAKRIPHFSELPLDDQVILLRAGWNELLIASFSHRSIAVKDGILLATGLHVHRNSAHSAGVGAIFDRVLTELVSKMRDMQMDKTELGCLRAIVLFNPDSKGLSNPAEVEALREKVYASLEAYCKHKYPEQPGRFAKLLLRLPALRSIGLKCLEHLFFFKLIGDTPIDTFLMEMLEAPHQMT
Test [13] can be described thus: MultiTox-Fluor Cytotoxicity Assay - LYMP1-001 - Live Cells (AID 947).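 Note: 0% = DMSO only and full inhibition = tetraoctylammonium bromide control.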 The following applies: LYMP1-001 lymphoblastoid cells, live-cell protease fluorescence viability; series mostly up to 92.2 µM.
Test [14] is described as follows: Cell Viability - LYMP2-005 (AID 967).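 Note: plate controls were DMSO only for no effect and 92 µM tetraoctylammonium bromide control for full effect.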 Conditions: LYMP2-005 lymphoblastoid cell viability; series mostly up to 92.2 µM. The essentials: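 qHTS viability screen in LYMP2-005 cells: 24 h at 37 C with compound, ATP luminescence via CellTiter-Glo, AC50 from Hill curves.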
A short description of test [15]: qHTS assay for small molecule activators of the p53 signaling pathway (AID 651743; active = well fitted activation curve with a large enough effect in the signal ratio, not every such curve was filed as active; the % refers to the signal ratio; note: % of control where 0% means no effect). Conditions: HCT-116 p53RE-bla, beta-lactamase FRET ratio, 16 h; activation: stronger effect = higher value. The essentials:
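A beta-lactamase reporter under p53 response element control, stably carried by HCT-116 cells, reported pathway activation. Test compounds were applied for 16 hours at 37 C, and fluorescence was measured 2 hours after adding the B/G FRET substrate.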

The target in test [16] is Cytochrome P450 2D6 (Homo sapiens) (UniProt P10635). Nature of the test: qHTS Assay for Inhibitors and Substrates of Cytochrome P450 2D6 (AID 891). Note: nearly all actives have a fitted effect of over 60% in size. Note: potency is the fitted concentration of half-maximal effect. The following applies: recombinant CYP2D6, luciferin-ME EGE luminescence; series mostly up to 57.1 µM. The essentials:
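Luminescent read-out of luciferin formed by 5 nM human CYP2D6 demethylating 30 uM Luciferin-ME EGE (Km level) over 60 min at room temperature after NADPH regeneration addition. Data normalized to full inhibition by 1.43 uM quinidine.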

Test [17] concerns the target Androgen receptor (Homo sapiens) (UniProt P10275). Nature of the test: qHTS assay for small molecule antagonists of androgen receptor signaling (AID 588516; active = well fitted curve in the direction sought with a large enough effect in the signal ratio, with a control signal flat, not every such curve was filed as active; the % refers to the signal ratio; note: potency is the fitted concentration of half-maximal effect). The following applies: AR-UAS-bla HEK293, beta-lactamase ratio, antagonist mode, 16 h; series mostly up to 76.8 µM. The essentials:
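Antagonist-mode qHTS: inhibition of R1881 (10 nM)-driven beta-lactamase expression in GripTite HEK 293 cells is measured after 16 h; values are Hill-derived IC50s normalized between R1881 and DMSO wells.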

In test [18] the target is Cytochrome P450 2C19 (Homo sapiens) (UniProt P33261). Nature of the test: qHTS Assay for Inhibitors and Substrates of Cytochrome P450 2C19 (AID 899). Note: nearly all actives have a fitted effect of over 60% in size. Note: potency is the fitted concentration of half-maximal effect. The following applies: recombinant CYP2C19, luciferin-H EGE luminescence; series mostly up to 57.1 µM. In short, it runs like this:
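Reactions contain 5nM enzyme, 10uM Luciferin-H EGE (KM) and 50mM KPO4; compound preincubates 10 min at 37C, NADPH regeneration starts turnover for 60 min. Luminescence after detection reagent gives activity.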

Test [19] deals with Lethal(3)malignant brain tumor-like protein 1 (Homo sapiens) (UniProt Q9Y468). Nature of the test: qHTS Assay for the Inhibitors of L3MBTL1: Hit Validation (AID 540279). Note: potency is the fitted concentration of half-maximal effect; nearly all actives have a fitted effect of over 70% in size. Conditions: L3MBTL1 methyl-lysine binding inhibition, biochemical qHTS. The essentials:
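AlphaScreen displacement: 50 nM L3MBTL1 bound to 75 nM biotin-H3K9me1 peptide for 30 min, compound added for 30 min at room temperature, then beads at 10 ug/mL final for 30 min in the dark. Cefsulodin titration served as intraplate control.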

For test [20], the target named is Androgen receptor (Homo sapiens) (UniProt P10275). Nature of the test: qHTS assay for small molecule agonists of androgen receptor signaling (AID 588515; active = well fitted curve in the direction sought with a large enough effect in the signal ratio, with a control signal flat; the % refers to the signal ratio; note: % is set by controls: 0 for no effect and ±100 for the full control effect). The following applies: AR-UAS-bla HEK293, beta-lactamase ratio, agonist 16 h; stronger effect = higher value. The essentials: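 Stimulation of an AR-responsive β-lactamase reporter in GripTite HEK293 cells was measured after 16 h compound exposure at 37 °C, via CCF4 fluorescence after 2 h RT. EC50 from Hill fits, normalized to R1881 at 30 nM.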
Androgen receptor (Homo sapiens), sequence (P10275 whole entry, looked up): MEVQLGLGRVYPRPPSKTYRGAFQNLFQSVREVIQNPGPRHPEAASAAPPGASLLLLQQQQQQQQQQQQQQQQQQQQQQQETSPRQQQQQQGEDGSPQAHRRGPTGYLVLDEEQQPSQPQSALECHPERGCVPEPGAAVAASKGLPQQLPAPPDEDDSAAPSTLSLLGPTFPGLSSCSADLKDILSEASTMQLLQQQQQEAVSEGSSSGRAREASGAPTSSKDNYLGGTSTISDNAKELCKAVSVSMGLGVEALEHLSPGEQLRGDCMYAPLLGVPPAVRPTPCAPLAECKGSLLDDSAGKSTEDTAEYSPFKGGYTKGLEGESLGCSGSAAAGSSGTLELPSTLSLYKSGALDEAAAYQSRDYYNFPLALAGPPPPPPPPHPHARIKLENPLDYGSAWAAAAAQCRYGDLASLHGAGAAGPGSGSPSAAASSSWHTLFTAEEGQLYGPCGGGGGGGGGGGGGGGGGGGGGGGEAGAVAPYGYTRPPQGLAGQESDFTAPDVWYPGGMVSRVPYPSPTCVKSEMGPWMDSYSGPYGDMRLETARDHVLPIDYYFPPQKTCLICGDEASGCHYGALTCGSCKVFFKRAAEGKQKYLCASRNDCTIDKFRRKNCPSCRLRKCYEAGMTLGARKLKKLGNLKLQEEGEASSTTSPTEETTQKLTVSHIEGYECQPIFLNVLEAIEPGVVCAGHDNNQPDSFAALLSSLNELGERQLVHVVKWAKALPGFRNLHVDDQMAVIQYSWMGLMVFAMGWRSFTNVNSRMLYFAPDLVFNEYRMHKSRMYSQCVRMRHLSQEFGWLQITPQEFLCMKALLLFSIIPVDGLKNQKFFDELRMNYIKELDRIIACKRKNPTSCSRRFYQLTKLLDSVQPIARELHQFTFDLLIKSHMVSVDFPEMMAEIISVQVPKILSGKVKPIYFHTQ

“And” between values parts separate entries of the source, which are not always exact repeats. Equal entries are not always repeated. Inconclusive results are not listed. This is one part of the list. The source made the active and inactive calls. Unless noted, calls come from the whole dose curve; as a rule, active = well fitted curve in the direction sought with a large enough effect; inconclusive = small, poorly fitted or top-dose-only effect, or another doubt; inactive = no such curve, though single readings can be large; an effect the other way counts as inactive or inconclusive.

The results in this text go back to PubChem BioAssay (NCATS).

Cytochrome P450 2D6 (Homo sapiens), sequence (P10635 whole entry, looked up): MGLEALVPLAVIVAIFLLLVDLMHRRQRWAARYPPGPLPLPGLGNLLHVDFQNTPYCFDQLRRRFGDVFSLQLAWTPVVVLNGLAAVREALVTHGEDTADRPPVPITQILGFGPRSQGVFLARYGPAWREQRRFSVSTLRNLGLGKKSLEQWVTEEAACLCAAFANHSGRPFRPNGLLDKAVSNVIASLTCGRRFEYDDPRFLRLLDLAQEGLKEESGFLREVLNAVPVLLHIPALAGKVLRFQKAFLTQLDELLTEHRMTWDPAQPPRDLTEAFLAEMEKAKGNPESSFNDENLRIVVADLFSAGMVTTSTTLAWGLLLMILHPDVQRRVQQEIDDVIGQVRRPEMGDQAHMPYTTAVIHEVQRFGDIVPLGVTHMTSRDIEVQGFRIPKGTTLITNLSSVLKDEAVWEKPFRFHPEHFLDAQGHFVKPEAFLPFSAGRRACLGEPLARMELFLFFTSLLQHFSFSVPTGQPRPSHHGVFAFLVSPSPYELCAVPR
Cytochrome P450 2C19 (Homo sapiens), sequence (P33261 whole entry, looked up): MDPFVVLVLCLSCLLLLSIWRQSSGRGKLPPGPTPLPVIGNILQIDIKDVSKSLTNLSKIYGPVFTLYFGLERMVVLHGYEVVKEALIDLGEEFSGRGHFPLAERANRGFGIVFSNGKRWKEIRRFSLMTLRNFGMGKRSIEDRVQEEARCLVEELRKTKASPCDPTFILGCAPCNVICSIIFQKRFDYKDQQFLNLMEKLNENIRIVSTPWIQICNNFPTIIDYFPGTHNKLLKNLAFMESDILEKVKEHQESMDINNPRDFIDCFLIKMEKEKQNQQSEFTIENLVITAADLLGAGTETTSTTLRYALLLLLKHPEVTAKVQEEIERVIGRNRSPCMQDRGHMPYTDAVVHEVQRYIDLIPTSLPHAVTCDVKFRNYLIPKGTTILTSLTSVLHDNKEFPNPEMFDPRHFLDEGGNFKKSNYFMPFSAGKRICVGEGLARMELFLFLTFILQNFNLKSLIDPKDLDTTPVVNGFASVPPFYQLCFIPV
Alpha-galactosidase (Coffea arabica), sequence (Q42656 whole entry, looked up): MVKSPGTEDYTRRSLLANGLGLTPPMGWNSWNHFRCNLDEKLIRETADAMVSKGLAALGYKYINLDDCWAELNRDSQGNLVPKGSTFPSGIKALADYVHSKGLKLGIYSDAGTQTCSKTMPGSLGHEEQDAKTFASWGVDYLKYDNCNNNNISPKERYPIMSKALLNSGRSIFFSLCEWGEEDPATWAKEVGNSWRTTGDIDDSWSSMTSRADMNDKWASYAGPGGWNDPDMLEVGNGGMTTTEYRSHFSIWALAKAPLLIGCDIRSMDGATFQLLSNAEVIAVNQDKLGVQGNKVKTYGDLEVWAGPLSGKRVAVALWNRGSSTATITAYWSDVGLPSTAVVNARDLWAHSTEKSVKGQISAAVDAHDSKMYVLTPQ
Lethal(3)malignant brain tumor-like protein 1 (Homo sapiens), sequence (Q9Y468 whole entry, looked up): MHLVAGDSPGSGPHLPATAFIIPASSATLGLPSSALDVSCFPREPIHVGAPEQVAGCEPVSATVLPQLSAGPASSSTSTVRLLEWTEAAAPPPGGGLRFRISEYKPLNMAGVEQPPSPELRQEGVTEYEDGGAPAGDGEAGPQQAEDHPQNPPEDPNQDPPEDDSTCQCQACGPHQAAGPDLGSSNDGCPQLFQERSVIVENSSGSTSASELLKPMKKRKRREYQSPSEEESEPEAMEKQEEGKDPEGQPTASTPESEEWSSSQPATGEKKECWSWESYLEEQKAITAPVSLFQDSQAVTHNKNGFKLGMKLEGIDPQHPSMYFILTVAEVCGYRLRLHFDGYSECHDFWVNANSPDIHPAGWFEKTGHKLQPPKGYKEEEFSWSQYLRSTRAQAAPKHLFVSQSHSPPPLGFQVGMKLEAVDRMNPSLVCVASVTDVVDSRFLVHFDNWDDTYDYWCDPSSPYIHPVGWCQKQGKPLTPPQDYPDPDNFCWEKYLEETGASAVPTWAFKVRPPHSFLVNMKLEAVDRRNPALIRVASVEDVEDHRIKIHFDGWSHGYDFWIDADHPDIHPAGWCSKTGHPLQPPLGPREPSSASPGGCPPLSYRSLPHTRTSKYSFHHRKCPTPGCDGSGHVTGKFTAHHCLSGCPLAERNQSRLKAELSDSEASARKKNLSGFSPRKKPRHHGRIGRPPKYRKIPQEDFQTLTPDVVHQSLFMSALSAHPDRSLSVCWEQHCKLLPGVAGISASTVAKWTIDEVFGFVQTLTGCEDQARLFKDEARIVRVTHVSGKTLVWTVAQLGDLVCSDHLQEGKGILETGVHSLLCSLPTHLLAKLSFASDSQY

As to `CCC1CN2CCC1CC2[C@@H](Oc1cc2ccccc2c2ccccc12)c1ccnc2ccc(O)cc12` (some centres undefined), the compound was called inactive in test [1], in [2], in test [3], in test [4] and in [5].
On to `CC[C@@H](CO)Nc1nc(NCc2ccccc2)c2ncn(C(C)C)c2n1`, for which the compound was called inactive in test [6] and in test [7]. Besides, the values for the Potency in test [8] and in test [9] were 18.4 µM (active) and 31.6 µM (active), respectively. Moreover, the viability change in test [8] was -22.6%.
For the compound `O=C(NC(=O)c1c(F)cccc1F)Nc1ccc(Cl)cc1`, the Potency entry in [10] is “inactive”. Further, the max response in [11] was -17.2%. Besides, the Potency in test [12] was 15.8 µM (active).
In the case of `CN1[C@H]2CC(OC(=O)[C@H](CO)c3ccccc3)C[C@H]1[C@H]1O[C@H]12` (some centres undefined), the Potency result in test [13] and in test [14] was “inactive” each time.
Consider `CSc1nc(NC(C)C)nc(NC(C)C)n1`, for which the activation in test [15] is -3.76% (inactive).
For the compound `C=CCO[C@@H](Cn1ccnc1)c1ccc(Cl)cc1Cl`, the Potency in test [16] is 5.01 µM (active).
Consider `CC(C)N(C(=O)CCl)c1ccccc1`, for which the Potency was 15.8 µM [inhibitor] (active) in test [10] and 39.8 µM (active) in test [17].
On to `CCCCN(CC)c1c([N+](=O)[O-])cc(C(F)(F)F)cc1[N+](=O)[O-]`, for which the activation in [15] was -2.46% (inactive).
`C[C@@H]1O[C@H](O[C@H]2C[C@@H](O)[C@]3(CO)[C@H]4[C@H](O)C[C@]5(C)[C@@H](C6=CC(=O)OC6)CC[C@@]5(O)[C@H]4CC[C@]3(O)C2)[C@@H](O)[C@H](O)[C@H]1O`: the Potency entry in test [16] and in test [18] was “inactive” each time.
Turning to `Cc1cc(/C=C2/C(=O)NC(=O)N(Cc3ccco3)C2=O)c(C)n1-c1ccc(C(=O)O)cc1`, the Potency in [19] is 9.47 µM (active).
Regarding `COc1ccc2c(c1OC)C(=O)O[C@@H]2[C@H]1c2cc3c(cc2CCN1C)OCO3`, the Potency in test [18] was 3.16 µM (active).
Regarding `C=CC(=O)NCO`, the Potency entry in test [10] and in test [17] was “inactive” each time. In addition, the activation was -1.79% (inactive) and 14.2% (inactive) in test [20]; 0.261% (inactive) and -0.511% (inactive) in [15].
Turning to `C/C(=N\C(N)=O)N(C)Cc1ccc(Cl)nc1`, the Potency result in test [10], in test [17] and in [12] was “inactive” each time. For the same compound, the activation is -2.44% (inactive) in test [20] and -4.92% (inactive) in test [15]. Besides, the max response in test [11] was -8.24%.
